Rows were chosen to be rich in hits. Some 2.5% of all compounds tested hit in one or more screens of this group.
Pol eta inh – qHTS for Inhibitors of Polymerase Eta | DNA polymerase eta (Homo sapiens), Q9Y253 | recombinant Pol eta, fluorescent DNA replication assay | Potency, µM (top dose mostly 114 µM), without a hit: at the highest dose activity change, negative = inhibition, usual class: inhibitors | actives 1.2% (n = 390,000) | AID 588591, 2011; note: % is set by controls: 0 for no effect and ±100 for the full control effect
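Pol eta (10 nM) was preincubated with compounds for 15 min at room temperature, after which fluorescent replication substrate (50 nM final) was added to start the reaction. Fluorescence was read kinetically at 0 and 10 min.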
Pol kappa inh – qHTS for Inhibitors of Polymerase Kappa. DNA polymerase kappa (Homo sapiens), Q9UBT6. purified Pol kappa, fluorescent DNA synthesis assay, 10 min. Potency, µM (doses to about 107 µM), inactives show at the top dose activity, negative = inhibition, hits mostly inhibitors. actives 0.53% (n = 400,000). AID 588579, 2011; note: % is set by controls: 0 for no effect and ±100 for the full control effect
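Inhibition of 10 nM Pol kappa is measured by a fluorescent read-out at 0 and 10 min following addition of 50 nM substrate (final), with a 15-min room-temperature compound preincubation.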
POLI inh – qHTS for Inhibitors of Polymerase Iota; DNA polymerase iota (Homo sapiens), Q9UNA4; Pol iota fluorescent replication assay, 10 min; Potency, µM (top dose mostly 115 µM), without a hit: top-dose activity, negative = inhibition, actives largely listed as inhibitors; actives 1% (n = 390,000); AID 588590, 2011
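Fluorescent replication assay read twice, at 0 min and 10 min after adding 50 nM (final) substrate. Enzyme (10 nM) and compounds were first incubated 15 min at room temperature; enzyme-free buffer wells were negative controls.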
L3MBTL1 block – qHTS Assay for the Inhibitors of L3MBTL1 | Lethal(3)malignant brain tumor-like protein 1 (Homo sapiens), Q9Y468 | AlphaScreen L3MBTL1–H3K9me1 peptide binding | Potency, µM (top dose mostly 57.1 µM), without a hit: top-dose activity, negative = inhibition, most hits filed as inhibitors | actives 0.66% (n = 230,000) | AID 485360, 2010; note: % is set by controls: 0 for no effect and ±100 for the full control effect; nearly all actives have a fitted effect of over 60% in size
Target sequence (Q9Y468 whole entry, looked up): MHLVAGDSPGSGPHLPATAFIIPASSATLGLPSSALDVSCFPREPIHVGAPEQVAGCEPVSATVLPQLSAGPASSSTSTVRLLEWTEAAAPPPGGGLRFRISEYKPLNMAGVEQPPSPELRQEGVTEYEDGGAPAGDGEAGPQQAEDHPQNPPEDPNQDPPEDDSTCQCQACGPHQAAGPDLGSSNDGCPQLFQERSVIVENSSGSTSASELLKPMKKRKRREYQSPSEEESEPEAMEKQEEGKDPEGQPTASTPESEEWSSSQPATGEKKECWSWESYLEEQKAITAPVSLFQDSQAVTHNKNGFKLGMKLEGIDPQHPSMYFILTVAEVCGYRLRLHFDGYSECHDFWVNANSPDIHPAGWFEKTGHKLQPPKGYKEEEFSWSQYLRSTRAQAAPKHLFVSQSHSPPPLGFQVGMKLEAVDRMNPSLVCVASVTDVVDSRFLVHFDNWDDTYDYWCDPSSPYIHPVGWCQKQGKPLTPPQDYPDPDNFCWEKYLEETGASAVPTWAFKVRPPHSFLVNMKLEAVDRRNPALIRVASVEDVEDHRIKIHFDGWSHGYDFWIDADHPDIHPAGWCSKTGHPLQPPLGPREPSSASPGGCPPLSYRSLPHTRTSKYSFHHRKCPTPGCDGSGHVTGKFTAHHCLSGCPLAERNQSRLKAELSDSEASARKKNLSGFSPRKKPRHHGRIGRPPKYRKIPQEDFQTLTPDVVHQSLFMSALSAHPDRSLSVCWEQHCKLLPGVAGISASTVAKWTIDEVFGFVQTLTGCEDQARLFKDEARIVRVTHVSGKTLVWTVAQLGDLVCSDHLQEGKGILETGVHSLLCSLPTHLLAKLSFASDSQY
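L3MBTL1 50 nM + b-AHA-H3(1-15)K9me1 75 nM, 30 min RT; compound added, 30 min RT; streptavidin donor/Ni-chelate acceptor beads 10 ug/mL each final, 30 min RT dark; AlphaScreen read.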
Pol beta inh – qHTS Assay for Inhibitors of DNA Polymerase Beta | Pol beta primer extension/strand displacement, fluorescence kinetic | Potency, µM (titrated, usually from 114 µM), for the others: top-dose activity change, negative = inhibition, hits mostly inhibitors | actives 1.3% (n = 340,000); note: % is set by controls: 0 for no effect and ±100 for the full control effect
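Enzyme-only controls used 10 nM Pol beta; buffer lacking enzyme served as negative control. Compound preincubated 15 min, then 50 nM substrate added; 0 and 10 min reads at room temperature.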
APE1 inh – qHTS Assay for Inhibitors of the Human Apurinic/apyrimidinic Endonuclease 1 (APE1); DNA repair nuclease/redox regulator APEX1 (Homo sapiens), P27695; recombinant APE1, TAMRA/BHQ-2 abasic DNA cleavage fluorescence; Potency, µM (top dose mostly 65.8 µM), without a hit: at the highest dose activity change, negative = inhibition, hits mostly inhibitors; actives 0.35% (n = 350,000); AID 2517, 2012;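 note: plate controls were vehicle for no effect and reference inhibitor for full effect; nearly all actives have a fitted effect of over 55% in size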
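Step 1: APE1 (0.75 nM) with compound, 15 min RT. Step 2: add 50 nM fluorophore/quencher THF duplex. Step 3: three fluorescence reads 60 s apart (525/598 nm); read 3 minus read 1 = reaction progress.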
The depositor's hits bear a star; ? = inconclusive; / = not tested or not shown; ! = a repeat was not active; [ ] = another dose, or the depositor's remark. Calls come from the whole dose curve; as a rule, active = well fitted curve in the direction sought with a large enough effect; inconclusive = small, poorly fitted or top-dose-only effect, or another doubt; inactive = no such curve, though single readings can be large; an effect the other way counts as inactive or inconclusive. Potency is the fitted concentration of half-maximal effect.

SMILES | Pol eta inh | Pol kappa inh | POLI inh | L3MBTL1 block | Pol beta inh | APE1 inh
Oc1c(Br)cc(/C=N/n2c(-c3ccccc3)n[nH]c2=S)c(O)c1Br | 10µM* | 39.8µM* | ? | 1.6% | 87.7% | 4.4%
CCOc1ccc(N2CC(C(=O)NC3CCSC3=O)CC2=O)cc1 (stereo not drawn) | 3.7% | -11.3% | 9.9% | / | -19.5% | 52.3%[12.4 µM]
O=c1c2c3c(sc2nc2n1CCCCC2)C(O)CCC3 (stereo not drawn) | -12.8% | 1.4% | 116.2% | 5.2% | ? | 1.0%
C[C@@H](NC(=O)/C(C#N)=C/c1ccc(O)c(O)c1)c1ccccc1 | 14.1µM*! | ? | ? | -27.2% | 9.5%[57.1 µM] | ?
CCOc1ccc(C2C(C(=O)Nc3ccccc3)=C(C)N=c3s/c(=C/c4cccc(OCC(=O)O)c4)c(=O)n32)cc1 (stereo not drawn) | ? | -11.3% | ? | 35.5µM* | -27.8% | 1.7%
CN(C)CCNC(=O)C(=O)Nc1cc2c3c(c1)CCN3C(=O)CC2 | 3.6% | ? | 39.8µM* | / | 30.9% | -10.5%
Cc1ccc([N+](=O)[O-])cc1N=Nc1c(-c2ccc([N+](=O)[O-])cc2)[nH]n(C(N)=S)c1=O | ? | -11.8% | ? | -9.0% | -19.3% | -1.9%
CC(=O)Nc1c(-c2ccccc2)c2cc(Br)ccc2[nH]c1=O | -2.8% | 10.3% | 0.1% | -6.2% | 17.4% | 29.5%
C=CCn1c(SCC(=O)c2ccccc2)nnc1-c1cc2ccccc2o1 | -6.1% | -5.3% | -11.2% | -5.1% | ? | -0.7%
CCOc1ccc2nc3cc(N=Nc4ccc(N)nc4N)ccc3c(N)c2c1 | 44.7µM* | ? | ? | / | / | /
Cc1ccc(NC(=O)COc2cccc(/C=C3\SC(=S)N(CCC(=O)O)C3=O)c2)cc1Cl | 44.7µM* | 79.4µM* | 50.1µM* | / | ? | -7.9%
CCOC(=O)/C=C1/SCC(=O)N1Cc1ccc(Br)cc1 | -10.5% | -3.8% | -13.8% | / | / | /
O=c1cc(CN2CCN(Cc3ccccc3)CC2)c2ccc(O)c(O)c2o1 | 10µM* | ? | ? | / | 2.51µM* | -22.5%
Cc1ccc(OC(=O)CSc2nnc(-c3cccs3)o2)c(C)c1 | -15.4% | -6.6% | -6.4% | / | 3.9% | /
CCC(=O)NC(c1cccs1)c1ccc2cccnc2c1O (stereo not drawn) | -15.4% | 10.2% | 29.0% | 17.8µM* | 24.7% | 10.3%
CC1(C)OC(=O)C2(Cc3ccccc3N3CCCC32)C(=O)O1 (stereo not drawn) | / | ? | 79.4µM* | / | / | /
Cc1nnc(Sc2cc(NCCO)c([N+](=O)[O-])c3nonc23)s1 | ? | -20.7% | ? | 2.2% | 27.0% | ?
CCOC1=C/C(=C/c2c(N)n3nc(CC(=O)N4CCCC4)sc3nc2=O)C=CC1=O | ? | -41.1% | ? | / | -28.1% | 65.3%
CCOc1ccc(CNC(=O)c2ccc3c(c2)nc2n3CCC(C)C2)cc1OC (stereo not drawn) | -3.3% | -4.9%[60.1 µM] | -4.9% | / | 0.0% | /
Cc1c(-c2nsc(NC(=O)c3cccs3)n2)nnn1-c1ccc(Br)cc1 | ? | -20.9% | ? | / | 3.16µM* | /
Cc1c(Br)c(O)c(Br)c(O)c1/C=N/n1c(-c2ccccc2)n[nH]c1=S | 3.16µM* | 35.5µM* | 7.94µM* | / | 50.1µM* | 44.5%
COc1ccccc1OCC(=O)N/N=C/C=C/c1ccc([N+](=O)[O-])o1 | ? | ? | 79.4µM* | -15.4% | 31.6µM* | 0.1%
CCn1c(C)cc(/C=C2/SC(=S)NC2=O)c1C | -1.7% | -10.4% | 14.7% | -2.3% | 0.6% | 2.3%
O=Cc1ccc(-c2nc3ccccc3s2)o1 | -6.6% | -11.8% | 28.6% | -2.1% | -21.8% | 2.2%
Cc1ccccc1Nc1c(-c2ccc(Cl)s2)nc2c(C)cccn12 | -15.5% | -23.8% | -38.8% | / | 11.2µM* | /
SMILES | Pol eta inh | Pol kappa inh | POLI inh | L3MBTL1 block | Pol beta inh | APE1 inh
Oc1ccc(Cl)cc1/C=C/c1ccc2cccc(O)c2n1 | -23.8% | -4.9% | 62.5% | -8.8% | 0.6% | -1.7%
COCC1CCN(Cc2c(C(=O)N3CCc4ccccc4C3)nc3ccc(Cl)cn23)C1 (stereo not drawn) | ? | ? | 39.8µM* | / | ? | -4.7%
O=C(O)C1Cc2ccccc2CN1C(=O)CCl (stereo not drawn) | ? | -17.1% | 148.7% | -11.9% | -9.4% | -4.3%
C=C1CCN([C@@H](CC(C)C)C(=O)N2CCCC2)S(=O)(=O)c2ccccc21 | 5.1% | 1.0% | 0.9% | / | / | /
COCc1c(Br)c(C)nc(OCC(=O)N/N=C/c2ccc(C)o2)c1C#N | -17.1% | -0.6% | -0.4% | -8.2% | 17.2% | 0.2%
Cc1cc(NC(=O)CN(C)S(=O)(=O)c2ccc3c(c2)CCCC(=O)N3)ccc1Br | -13.0% | -13.7% | 12.3% | / | -1.8% | /
CCC(=O)Nc1cc2c(cc1C(=O)c1ccccc1)OCCO2 | -7.7% | -7.0% | 11.4% | -5.6% | 79.4µM* | -1.2%
CC(/C=N/NC(=O)c1ccc(Br)cc1)=C\c1ccccc1 | -10.6% | 0.5%[60.1 µM] | ? | / | 22.4µM* | 0.8%
CCc1cccc(C)c1NC(=O)CN1C(=O)c2c(c3ccccc3n2C)C1c1ccc(OC)cc1 (stereo not drawn) | 1.0% | -8.7% | -5.0% | / | 0.7% | /
COc1ccc(-c2cc(=O)c3c(O)cc(O)cc3o2)cc1O | / | 0.5%[60.1 µM] | / | / | / | ?
N#Cc1ccc(CN2C(=O)c3ccccc3Sc3ccc(C(=O)OCc4ccco4)cc32)cc1 | -13.9% | -3.9%[60.1 µM] | 27.2% | / | -7.4% | /
O=C(CCCSc1ccccc1)Nc1nc(-c2ccccn2)cs1 | -15.7% | -4.5% | ? | / | -8.1% | 1.2%
Cc1ccc(S(=O)(=O)N2[C@@H](c3ccc(C(C)(C)C)cc3)C(C(=O)O)=CC[C@H]2c2ccc(Cl)c(Cl)c2)cc1 | 0.3% | -28.8% | -5.5% | -6.4% | / | -5.9%
CC(=O)c1c(C)oc2c1cc(NS(=O)(=O)c1ccc(Br)cc1)c1ccccc12 | -20.6% | -2.5%[60.1 µM] | 48.4% | / | -18.5% | /
O=C1C=CC(O)(c2cc(=O)c3c(O)cc(O)cc3o2)C=C1 | ? | -8.1% | 6.31µM* | 6.6% | 13.8% | 4.3%
Nc1ncnc2c1ncn2[C@@H]1O[C@H](COP(=O)(O)OP(=O)(O)OP(=O)(O)OP(=O)(O)OC[C@@H]2O[C@H](n3cnc4c(N)ncnc43)[C@@H](O)[C@@H]2O)[C@H](O)[C@H]1O | -2.5%[57.1 µM] | / | 4.1%[58.9 µM] | / | -2.1%[57.1 µM] | -0.2%
